Molecules are shown by their SMILES. The whole screen tested about 360,000 compounds, of which about 1,400 (0.39%) were called active. Shown is part of a subset that was picked to be rich in actives. A number with no mark means an inactive call. Rule as the data show it: active = inhibition above about 5% (passing the limit was not always enough); inactive = the rest.

Sequence of Tyrosine-protein kinase ABL1 (Homo sapiens) + Ras and Rab interactor 1 (Homo sapiens) (P00519 whole entry, looked up): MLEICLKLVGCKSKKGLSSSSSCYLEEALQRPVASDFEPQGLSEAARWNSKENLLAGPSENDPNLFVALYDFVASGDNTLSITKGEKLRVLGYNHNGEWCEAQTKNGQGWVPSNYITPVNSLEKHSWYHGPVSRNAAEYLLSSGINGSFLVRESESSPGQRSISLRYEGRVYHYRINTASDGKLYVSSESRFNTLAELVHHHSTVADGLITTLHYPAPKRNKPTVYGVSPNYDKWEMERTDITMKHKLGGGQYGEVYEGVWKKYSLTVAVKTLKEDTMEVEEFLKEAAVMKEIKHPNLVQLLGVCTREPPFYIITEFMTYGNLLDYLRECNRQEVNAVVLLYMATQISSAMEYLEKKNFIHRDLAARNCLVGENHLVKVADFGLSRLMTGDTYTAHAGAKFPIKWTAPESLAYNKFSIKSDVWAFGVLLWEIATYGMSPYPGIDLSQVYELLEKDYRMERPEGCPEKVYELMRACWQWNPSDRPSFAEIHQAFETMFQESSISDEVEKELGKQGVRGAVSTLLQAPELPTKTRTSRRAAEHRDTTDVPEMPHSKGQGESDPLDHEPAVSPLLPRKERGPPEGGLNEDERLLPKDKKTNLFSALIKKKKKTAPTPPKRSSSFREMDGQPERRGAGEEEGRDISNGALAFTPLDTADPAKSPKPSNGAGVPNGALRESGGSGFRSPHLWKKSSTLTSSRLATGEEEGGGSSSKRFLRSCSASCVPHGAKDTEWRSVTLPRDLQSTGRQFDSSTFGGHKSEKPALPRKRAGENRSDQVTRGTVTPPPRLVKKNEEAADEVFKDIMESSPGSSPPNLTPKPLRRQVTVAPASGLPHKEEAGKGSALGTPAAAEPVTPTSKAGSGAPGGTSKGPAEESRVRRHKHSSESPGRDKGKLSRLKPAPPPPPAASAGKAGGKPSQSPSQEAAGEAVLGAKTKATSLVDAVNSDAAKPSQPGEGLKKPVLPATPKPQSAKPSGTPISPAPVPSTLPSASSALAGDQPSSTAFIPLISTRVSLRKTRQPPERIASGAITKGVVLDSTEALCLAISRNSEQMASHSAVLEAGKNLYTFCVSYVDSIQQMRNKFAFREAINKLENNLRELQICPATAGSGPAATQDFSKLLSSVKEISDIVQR
Sequence of Tyrosine-protein kinase ABL1 (Homo sapiens) + Ras and Rab interactor 1 (Homo sapiens) (Q13671 whole entry, looked up): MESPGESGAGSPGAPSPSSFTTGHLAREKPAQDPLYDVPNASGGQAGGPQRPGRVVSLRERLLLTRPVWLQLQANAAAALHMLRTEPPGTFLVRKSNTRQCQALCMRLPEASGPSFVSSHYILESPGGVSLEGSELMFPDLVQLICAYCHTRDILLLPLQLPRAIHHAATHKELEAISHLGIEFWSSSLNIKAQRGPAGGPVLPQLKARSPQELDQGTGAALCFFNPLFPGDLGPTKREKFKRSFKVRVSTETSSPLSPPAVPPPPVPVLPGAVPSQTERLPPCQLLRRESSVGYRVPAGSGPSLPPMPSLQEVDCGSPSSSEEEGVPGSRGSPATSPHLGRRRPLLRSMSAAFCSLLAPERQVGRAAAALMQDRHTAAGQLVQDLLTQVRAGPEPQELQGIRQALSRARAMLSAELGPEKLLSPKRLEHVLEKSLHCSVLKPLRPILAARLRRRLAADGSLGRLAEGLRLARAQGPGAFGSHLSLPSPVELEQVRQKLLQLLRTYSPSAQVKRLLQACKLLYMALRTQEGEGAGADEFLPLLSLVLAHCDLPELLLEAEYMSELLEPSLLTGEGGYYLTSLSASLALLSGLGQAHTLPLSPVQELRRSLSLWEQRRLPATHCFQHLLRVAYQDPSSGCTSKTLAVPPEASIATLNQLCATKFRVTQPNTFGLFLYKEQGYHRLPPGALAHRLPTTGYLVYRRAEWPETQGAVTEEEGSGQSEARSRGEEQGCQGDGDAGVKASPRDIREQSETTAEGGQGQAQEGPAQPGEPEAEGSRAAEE

This test concerns the target Tyrosine-protein kinase ABL1 (Homo sapiens) + Ras and Rab interactor 1 (Homo sapiens) (UniProt P00519+Q13671). Description: disruptors of human Abl and Rin1 association – biochemical, TR-FRET, primary screen (AID 588664). As to conditions: TR-FRET Rin1/Abl binding, at 7.35 µM, stronger effect = higher value.
On to `OCC[C@H]1C[C@@H](O)[C@H](O)[C@@]2(OCCc3ccccc32)O1`, for which the inhibition (commonly the change of the read-out against control, counted positive when it falls) is 1.02%. On to `Cc1cc(NC(=O)CSCC(=O)NC(C)c2ccccc2)no1` (stereo not drawn), for which the inhibition is 9.74% (active). Then `CC(C)Nc1ncnc2c1ncn2[C@H]1CN(Cc2ccncc2)C[C@@H](CO)O1`, with 3.54%; and `CCOC(=O)CN1CCC(c2ccccc2)CC1`, with 1.17%. With `CCN1CCN(c2cc3nc(C)n(Cc4ccccc4)c(=O)c3cc2NC(=O)c2ccccc2F)CC1`, the inhibition is -0.45%. Then `CCOC(=O)N1CCN(C(=O)C2CCN(Cc3ccc(OC)cc3OC)CC2)CC1`, with 0.29%; and `CC(=O)Nc1ccc(CN2CCC(Oc3ccc(C(=O)N4CCCC4)cc3)CC2)cc1`, with 7.35% (active); and `CN(CC(=O)Nc1ccc(S(=O)(=O)N2CCCC2)cc1)Cc1ccc(Cl)c(Cl)c1`, with -4.78%. Take `NS(=O)(=O)c1ccc(CCNC(=S)Nc2ccc(S(N)(=O)=O)cc2)cc1`: the inhibition was -1.51%.

Consider `CCOC(=O)N1CCN(Cc2oc(CO)cc(=O)c2O)CC1`, for which the inhibition was 1.56%. In the case of `Cc1cc(C)c(C(N)=O)c(Cl)n1`, the inhibition was -1.52%. `Cc1cccc(C)c1NC(=O)CSc1nc2c([nH]1)c(=O)n(C)c(=O)n2C`: the inhibition was 0.29%. Consider `COc1ccc(NC(=O)C(C)N2c3cccc4cccc(c34)S2(=O)=O)c(OC)c1` (stereo not drawn), for which the inhibition is 0.54%.

For `CCOc1cccc(-c2nnc(SCC(=O)NC3CC3)n2C)c1`, the inhibition was -0.29%.

Take `CSc1ncnc2c1ncn2CCCNCC1CCCCC1`: the inhibition was -2.89%. Then `COCCNc1ncnc2c1ncn2[C@H]1CN(Cc2ccc(OC)cc2)C[C@@H](CO)O1`, with -1.27%; and `CN(CC(=O)Nc1ccc(F)cc1)CC(=O)Nc1ccc(Cl)c(S(=O)(=O)N2CCOCC2)c1`, with 5.07% (active). Then `Cc1ccc(C2CC(c3cccc(Br)c3)n3nc(N)nc3N2)cc1` (stereo not drawn), with 1.76%; and `Oc1cccc2cc(-c3ccncc3)cnc12`, with 13.3% (active).

For the molecule `CC(C)Cn1cnc2c1c(=O)n(CC(O)c1ccccc1)c(=O)n2CC(C)C` (stereo not drawn), the inhibition is 2.26%.

For the molecule `O=C(NC(c1ccc(-c2ccccc2)cc1)c1cnccn1)C1CCN(CCOc2ccc(Cl)cc2Cl)CC1` (stereo not drawn), the inhibition was -3.71%. Consider `NC(=O)c1ccc(CN2CCC(Cc3ccccc3)CC2)cc1`, for which the inhibition is 1.83%. Then `COC(=O)c1ccc(COC(=O)C2CCN(S(=O)(=O)c3c(Cl)cccc3Cl)CC2)o1`, with 15.2% (active).

Values taken from PubChem BioAssay AID588664 (The Scripps Research Institute Molecular Screening Center, 2011).
